Test results published in PubChem BioAssay.

Each compound was assayed against Dickkopf-related protein 1 (Homo sapiens) (UniProt O94907) (assay: small molecules binding DKK1 protein – biochemical, small-molecule microarray, 635 nm fluorescence scan, primary screen (AID 1106;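 further: score merges emission near 667 nm with signal to noise over three replicate slides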)). Settings: higher = more signal.
Dickkopf-related protein 1 (Homo sapiens), sequence (O94907 whole entry, looked up): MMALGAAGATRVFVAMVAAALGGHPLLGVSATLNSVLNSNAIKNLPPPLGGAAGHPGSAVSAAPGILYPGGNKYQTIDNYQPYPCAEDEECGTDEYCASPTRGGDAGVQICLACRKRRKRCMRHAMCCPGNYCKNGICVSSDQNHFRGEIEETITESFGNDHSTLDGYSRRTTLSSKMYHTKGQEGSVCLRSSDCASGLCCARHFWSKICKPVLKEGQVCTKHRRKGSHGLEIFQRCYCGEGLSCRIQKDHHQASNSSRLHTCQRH

SMILES	composite z-score
CC(CO)N1C(=O)[C@@H]2C3C(=O)OCCC/C=C\[C@H]3OC23C=CCN(C(C)(C)C)C(=O)[C@@H]13 (stereo not given in full)	0.113
CN1C(=O)C2C=CC(C(O)c3ccccc3)N(N(c3ccccc3)c3ccccc3)C2C1=O (stereo not given)	0.254
C=CCOC(=O)[C@H]1[C@@H]2C(=O)O[C@@H](c3ccccc3)[C@@H](c3ccccc3)N2[C@@H](c2ccc(OCCOC(=O)[C@@H]3C[C@@H]4C(=O)N[C@@H](CCCCNC(C)=O)C(=O)N4[C@@H]3c3ccc(O)cc3)cc2)[C@]12C(=O)Nc1ccccc12	0.783
C[C@H]1C2[C@H](Cc3ccccc3)NC(=O)[C@]23C(=O)N[C@H](Cc2ccccc2)C(=O)N2CCC[C@H]2C(=O)NC/C=C\C/C=C/C3[C@@H]2O[C@]12C (stereo not given in full)	0.299
CC(C)C(O)C1C=CC2C(=O)NC(=O)C2N1Nc1ccc(Cl)cc1Cl (stereo not given)	-0.939
COC(=O)C(CC#Cc1ccc2c(c1)[C@]1(C(=O)N2)[C@H](C(=O)Nc2nc3ccccc3s2)[C@H]2C(=O)O[C@H](c3ccccc3)[C@H](c3ccccc3)N2[C@@H]1c1ccc(O)cc1)C(=O)OC	0.829
CC(C)C(O)C1C=CC2C(=O)N(c3ccccc3)C(=O)C2N1Nc1ccc([N+](=O)[O-])cc1 (stereo not given)	-0.467
CC(C)C[C@@H]1NC(=O)[C@@H]2C[C@H](C(=O)NCc3ccc(F)cc3)[C@H](c3cccc(OCCO)c3)N2C1=O	0.322
CCCC[C@H]1OB(O)C[C@H]2C1=C(COC)C[C@H]1C(=O)N(C)C(=O)[C@H]12	0.281
COCCOC(=O)N1C(=O)[C@@]2(c3cc(C#Cc4ccc(OC)cc4)ccc31)[C@H](c1ccccc1OCCO)N1[C@H](c3ccccc3)[C@H](c3ccccc3)OC(=O)[C@H]1[C@@H]2C(=O)NC[C@H](O)c1ccccc1	0.696
CCOC(=O)C[C@H]1[C@H](OC(=O)c2ccc(C(=O)c3ccccc3)cc2)[C@@H](NC(=O)c2ccccc2)c2cc(OCCCO)ccc2N1C(=O)c1ccc2ccccc2n1	-0.186
O=C(c1ccccc1)N1C(=O)[C@@]2(Cc3ccccc31)N=C(c1ccc(OCCCO)cc1)O[C@H]2c1ccccc1	0.973
Cc1ccc(N2C(=O)c3ccccc3[C@@H](C(=O)NC3CC3)[C@@H]2c2ccc(CO)cc2)nc1	-2.23
[N-]=[N+]=Nc1ccccc1[C@@H]1OC(c2ccc(OCCCO)cc2)=N[C@]1(CCS(=O)(=O)c1ccccc1)C(N)=O	-0.329
COC(=O)C(CC#Cc1ccc2c(c1)[C@]1(C(=O)N2)[C@H](C(=O)Nc2nc3ccccc3s2)[C@H]2C(=O)O[C@H](c3ccccc3)[C@H](c3ccccc3)N2[C@@H]1c1ccccc1OCCO)C(=O)OC	0.193
CCOC(=O)C[C@H]1[C@H](OC(=O)c2ccc(C(=O)c3ccccc3)cc2)[C@@H](NC(=O)CC(C)C)c2cc(OCCCO)ccc2N1C(=O)c1ccc2ccccc2n1	1.09
C=CC[C@]1(C(=O)NCc2ccccc2)N=C(c2ccc(OCCCO)cc2)O[C@H]1c1ccccc1N=[N+]=[N-]	-0.284
OCCCC1=CC(c2cccs2)N(Cc2cc3c(cc2Br)OCO3)CC1 (stereo not given)	0.211
COc1ccc(C#Cc2ccc3c(c2)[C@]2(C(=O)N3)[C@H](C(=O)Nc3nc4ccccc4s3)[C@H]3C(=O)O[C@H](c4ccccc4)[C@H](c4ccccc4)N3[C@@H]2c2ccc(O)cc2)cc1	0.63
NC(=O)[C@@H]1[C@H]2C(=O)O[C@H](c3ccccc3)[C@H](c3ccccc3)N2[C@H](c2ccc(O)cc2)[C@@]12C(=O)Nc1ccccc12	-1.91
CCCCC(CC)C(O)C1C=CC2C(=O)N(Cc3ccccc3)C(=O)C2N1n1cnnc1 (stereo not given)	-0.691
O=C1O[C@H](c2ccccc2)[C@H](c2ccccc2)N2[C@H]1[C@@H](C(=O)N1CCCCCCC1)[C@]1(C(=O)Nc3ccc(C#CCCO)cc31)[C@H]2c1ccccc1OCCO	2.76
C=CCNC(=O)[C@H]1[C@@H]2C(=O)O[C@@H](c3ccccc3)[C@@H](c3ccccc3)N2[C@@H](c2ccccc2OCCO)[C@]12C(=O)Nc1ccc(C#CCCO)cc12	1.97
COc1ccc(C#Cc2ccc3c(c2)[C@]2(C(=O)N3)[C@H](c3ccccc3OCCO)N3[C@H](c4ccccc4)[C@H](c4ccccc4)OC(=O)[C@H]3[C@@H]2C(=O)Nc2nc3ccccc3s2)cc1	0.62
CN1C(=O)C2C=CC(C(O)C3CC=CCC3)N(N(c3ccccc3)c3ccccc3)C2C1=O (stereo not given)	0.175
